Bioassay records from PubChem.
Bead autofluor – compound fluorescence in toxin protease inhibitor counterscreen; fluorescence intensity (no concentration beside the values); actives 3.1% (n = 360,000); compound autofluorescence counterscreen, microsphere flow cytometry; active compounds read high; in the data active means fluorescence intensity above about 16000; inconclusive means no clear call, values can overlap the other calls
BoNT F protease – blocks Botulinum neurotoxin F light chain protease; Multiplex microsphere protease cleavage assay, flow cytometry; inhibition, % at 10 µM; actives 0.22% (n = 360,000); AID 588497; in the data active means inhibition above about 35%, passing the limit was not always enough; inconclusive means no clear call, values can overlap the other calls; further: plate controls were buffer without enzyme for full effect and enzyme alone for no effect
BoNT A protease – blocks Botulinum neurotoxin A light chain protease; multiplex microsphere protease substrate cleavage, flow cytometry; inhibition, % at 10 µM; actives 0.17% (n = 360,000); AID 588499; further: plate controls were buffer without enzyme for full effect and enzyme alone for no effect
Anthrax LF prot – anthrax lethal factor protease inhibition; P15917; inhibition, % at 10 µM; multiplex microsphere protease cleavage assay, LF; actives 0.12% (n = 360,000); further: plate controls were buffer without enzyme for full effect and enzyme alone for no effect
The depositor's hits bear a star; u = inconclusive. In the library only some 3.5% were active in any assay of this set; here they are far more common. Unless noted, no stated cut-off is given here; in the data, active means inhibition above about 30%; inconclusive means no clear call, values can overlap the other calls; inactive means below that.

SMILES	Bead autofluor	BoNT F protease	BoNT A protease	Anthrax LF prot
CC1(C)CC(=O)C(C(C#Cc2ccccc2)C2=C(O)CC(C)(C)CC2=O)=C(O)C1	13101	-8	-2	-3
COc1ccc(OC)c(NCCN2C(=O)c3ccccc3C2=O)c1	3853	-9	0	-5
CCN1CCN(C(=O)c2ccc(CS(=O)(=O)Cc3ccccc3F)o2)CC1	25125*	-4	-3	-1
CCCCn1c(O)c(C=NCCN2CCCCC2)c(=O)[nH]c1=O	2516	-6	-1	1
CCN(CC)CCCOc1nc(C)nc2c1oc1ccccc12	23099*	-1	0	2
O=C(/C=C/c1ccccc1Cl)OCC(=O)c1ccc[nH]1	6813	-4	-1	-6
CCCCN(CCCNC(=S)NCCCc1cnc[nH]1)c1ccc(Br)cn1	3425	-10	-1	-3
CCCc1ccc2oc(C(=O)N3CCNC(=O)C3CC(=O)OC)c(C)c2c1 (configuration not stated)	5522	-2	0	-1
O=C1C=CC(n2cc(F)c(=O)[nH]c2=O)O1 (configuration not stated)	3011	0	0	-4
O=C(NCc1ccccc1)c1c[nH]c2cc3c(cc2c1=O)OCCO3	16706*	0	-1	-4
COC(=O)c1cn[nH]c1NC(=S)Nc1ccc(C)cc1Cl	23473*	-2	u	0
O=C1c2ccccc2S(=O)(=O)N1CCOc1ccc(F)cc1	24481*	-5	-1	-2
CCn1c(COc2ccc(C)cc2)nnc1SCC(=O)Nc1cc(OC)ccc1OC	22615*	3	1	-5
CN(c1ccc(C(=O)NCCc2ccccc2)cc1)S(C)(=O)=O	20035*	0	2	0
O=c1c2cnn(-c3ccccc3)c2nc(-c2ccco2)n1-c1ccccc1	22323*	-1	-1	0
O=C(Nc1ccc2c(c1)OCO2)c1ccc(Cl)s1	16810*	-10	-2	-4
CN(C)CCN1C(=O)C(=O)/C(=C(/O)c2ccc(F)cc2)C1c1ccccc1F (configuration not stated)	22555*	3	1	-10
Cc1cc(NC(=O)c2cc(C)on2)no1	23413*	-3	0	0
COc1ccc([C@@H]2CC(=O)[C@@H]3CN(S(=O)(=O)c4ccc(Cl)cc4)[C@H](c4ccc(C)cc4)C[C@@H]3N2S(=O)(=O)c2ccccc2)cc1	4362	-4	0	4
OCCNC(=S)Nc1ccc2c(c1)OCCO2	4551	u	-2	30*
O=C(NCc1cccs1)c1noc2c1CCCCC2	16908*	-6	-3	-9
Cc1ccc(CNC(=O)c2ccc(N3CCCC3=O)cc2)cc1	11293	2	0	3
COc1ccc(-c2csc(C(O)c3ccc(F)c(F)c3)n2)cc1 (configuration not stated)	2975	-3	0	0
C#CCn1cc(CNC[C@H]2O[C@@H](n3cnc4c(=O)[nH]c(N)nc43)[C@H](O)[C@@H]2O)c2ccccc21	5871	-17	0	4
COC(=O)c1cc(NC(=O)Cc2ccccc2[N+](=O)[O-])cc(C(=O)OC)c1	18194*	3	4	-4
SMILES	Bead autofluor	BoNT F protease	BoNT A protease	Anthrax LF prot
Cc1c(C(=O)NC2CC(C)(C)NC(C)(C)C2)oc2c(Cl)cccc12	4114	-3	1	-2
CCNCCOC(c1ccccc1)c1ccccc1	18751*	2	u	-12
CCCOc1ccccc1C1CC(=O)Nc2cc3c(cc21)OCCO3 (configuration not stated)	4558	24	0	1
CCCCCCn1c(SCC(=O)Nc2cc(C)on2)nc2ccccc2c1=O	16827*	-1	-2	-3
CC(C)C[C@@H](CNCC(=O)[C@H](Cc1ccccc1)NC(=O)c1[nH]cnc1C(=O)N[C@@H](C)CN)NC(=O)c1nc[nH]c1C(=O)N[C@@H](C)C(=O)O	3139	-4	0	-9
Cc1ccc2[nH]cc(CCNC(=O)Nc3ccccc3)c2c1	21739*	-7	-3	0
CCCc1nc2n[nH]c(N)c2c2c1CCC2	2759	-3	0	0
O=S(=O)(c1cccc2nsnc12)N1CCOCC1	2883	2	0	-1
COc1ccc(C(=O)NCc2ccccc2OC)c(OC)c1	20943*	-3	u	-2
CCOC(=O)c1c(N)sc(C(=O)N2CCOCC2)c1C	11163	0	0	2
